“And” between values parts separate entries of the source, which are not always exact repeats. Equal entries are not always repeated. Where a structure was tested more than once in an assay, its records may differ in their call. The source made the active and inactive calls. How the source made its calls: active means hit-call score of the fitted dose curve at least 0.9, where 1 is the maximum; inactive means score below 0.9.
read-out: urokinase plasminogen activator (uPA), PLAU (gene 5328); test: BSK_KF3CT_uPA: BioMAP Diversity Plus: KF3CT Assay for urokinase plasminogen activator (uPA) Biomarker Activity (AID 2283075); details: primary human keratinocytes with fibroblasts; actives raise or lower the signal
Experimental: BSK_KF3CT is a cell-based, multiplexed-readout assay that uses keratinocytes and foreskin fibroblasts, a human skin primary cell co-culture, with measurements taken at 24 hours after chemical dosing in a 96-well plate.BSK_KF3CTA is an assay component measured in the BSK_KF3CT assay. It measures uPA antibody related to regulation of gene expression using ELISA technology.Data from the assay component BSK_KF3CTA was analyzed into 1 assay endpoint. This assay endpoint, BSK_KF3CTA, was analyzed with bidirectional fitting relative to DMSO as the negative control and baseline of activity. Using a type of binding reporter, gain or loss-of-signal activity can be used to understand changes in the signaling as they relate to the gene PLAU. Furthermore, this assay endpoint can be referred to as a primary readout, because this assay has produced multiple assay endpoints where this one serves a signaling function. To generalize the intended target to other relatable targets, this assay endpoint is annotated to the protease intended target family, where the subfamily is serine protease.
The levels of cell surface (or secreted, indicated by the prefix "s") biomarker endpoints were measured by ELISA. Overt cytotoxicity to cells in confluent adherent cultures (all systems other than the BT system) was assessed by measuring total protein levels using sulforhodamine B (SRB) staining in parallel cultures at the time of biomarker measurements, indicated as SRB endpoints. For proliferation assays for adherent cell types, individual cell types are cultured at sub-confluence and relative cell numbers quantified by SRB staining at time points optimized for each system (48 h: 3C and CASM3C systems; 72 h: BT and HDF3CGF systems; 96 h: SAg system). SRB was performed by staining cells with 0.1% SRB after fixation with 10% TCA and reading wells at 560 nm.Viability and proliferation of PBMC (T cells) was quantified by Alamar Blue reduction for the SAg and BT systems. For PBMC viability (referred to as PBMC Cytotoxicity within the assay endpoint names), cells were plated (75,000/well in a 96-well plate) and then chemical samples added for 1 h before addition of activators, SEB and TSST-1 (20 ng/mL final concentration each). Cells were incubated for 90 h. Then, Alamar Blue (20 uL/well) (Invitrogen, Cat DAL1100) was added for 6 h, and the plates were read with a fluorescence microplate reader at 546/580 nm (excitation/emission). For PBMC proliferation, cells were plated and activated as above but incubated for only 16 h prior to addition of Alamar Blue. Plates were read after 6 h.

| Compound | outcome | AC50 |
| --- | --- | --- |
| O=C(O)COc1nc(Cl)c(Cl)cc1Cl | inactive | – |
| CON(C)C(=O)Nc1ccc(Cl)c(Cl)c1 | inactive | – |
| Oc1ccccc1-c1ccccc1 | inactive | – |
| COc1cnc(OC)n2nc(NS(=O)(=O)c3c(OCC(F)F)cccc3C(F)(F)F)nc12 | inactive | 29.6 µM (active) |
| COc1ccc(C(c2ccc(OC)cc2)C(Cl)(Cl)Cl)cc1 | inactive | – |
| CCCCNC(=O)OCC#CI | – | 29.6 µM (active) and 15.1 µM (active) |
| C=CC1(C)OC(=O)N(c2cc(Cl)cc(Cl)c2)C1=O (stereo not given) | inactive | – |
| CCCCNC(=O)n1c(NC(=O)OC)nc2ccccc21 | inactive | – |
| CCNc1nc(Cl)nc(NCC)n1 | inactive | – |
| COC(=O)c1ccccc1C(=O)OC | inactive | – |
| Cc1c(F)c(F)c(COC(=O)C2C(/C=C(\Cl)C(F)(F)F)C2(C)C)c(F)c1F (stereo not given) | inactive | – |
| CCOc1cc(Oc2ccc(C(F)(F)F)cc2Cl)ccc1[N+](=O)[O-] | inactive | – |
| COP(N)(=O)SC (stereo not given) | inactive | – |
| Cc1ccc(-c2c(Cl)nc(C#N)n2S(=O)(=O)N(C)C)cc1 | inactive | – |
| CNC(=O)ON=CC(C)(C)SC | inactive | – |
| N#Cc1nn(-c2c(Cl)cc(C(F)(F)F)cc2Cl)c(N)c1S(=O)C(F)(F)F (stereo not given) | inactive | – |
| CC(Oc1ccc(Cl)cc1Cl)C(=O)O (stereo not given) | inactive | – |
| COC(=O)C=C(C)OP(=O)(OC)OC | inactive | – |
| CO/C=C(/C(=O)OC)c1ccccc1Oc1cc(Oc2ccccc2C#N)ncn1 | inactive | – |

| Compound | outcome | AC50 |
| --- | --- | --- |
| CCCCC(CC)COC(=O)c1ccccc1C(=O)OCC(CC)CCCC (stereo not given) | inactive | – |
| COC(=O)C(C)Oc1ccc(Oc2ccc(Cl)cc2Cl)cc1 (stereo not given) | inactive | 21.1 µM (active) and 31.6 µM (active) |
| CCCN(CCC)c1c([N+](=O)[O-])cc(S(N)(=O)=O)cc1[N+](=O)[O-] | inactive | – |
| Fc1ccc(Oc2ccnc3cc(Cl)cc(Cl)c23)cc1 | inactive | – |
| CCNc1nc(Cl)nc(NC(C)C)n1 | inactive | – |
| COc1nc(C)nc(NC(=O)NS(=O)(=O)c2ccccc2Cl)n1 | inactive | – |
| CCON=C(CC)C1=C(O)CC(c2c(C)cc(C)cc2C)CC1=O (stereo not given) | inactive | – |
| O=C(O)c1nc(Cl)ccc1Cl | inactive | – |
| O=C(Nc1ccccc1)Nc1ccnc(Cl)c1 | inactive | – |
| C=CCC1=C(C)[C@@H](OC(=O)[C@@H]2[C@@H](C=C(C)C)C2(C)C)CC1=O | inactive | – |
| CN(C)C(=S)SSC(=S)N(C)C | – | 10.3 µM (active) |
| OC(c1ccc(Cl)cc1)(c1cncnc1)c1ccccc1Cl (stereo not given) | inactive | – |
| C=CCC1=C(C)C(OC(=O)C2C(C=C(C)C)C2(C)C)CC1=O (stereo not given) | inactive | 33.8 µM (active) and 33.3 µM (active) |
| CS/C(C)=N/OC(=O)N(C)SN(C)C(=O)O/N=C(\C)SC | – | 16.9 µM (active) |
| CC1=C(C(=O)Nc2ccccc2)SCCO1 | inactive | – |
| CCOC(=O)C(Cl)Cc1cc(-n2nc(C)n(C(F)F)c2=O)c(F)cc1Cl (stereo not given) | inactive | – |
| CC(C)C1(C)N=C(c2nc3ccccc3cc2C(=O)O)NC1=O (stereo not given) | inactive | – |
| CCCCOC(=O)c1ccccc1C(=O)OCCCC | inactive | – |

From PubChem BioAssay (EPA / NIEHS)
